Results on 7 sequences are retold here after article PMC7862700, “An all-to-all approach to the identification of sequence-specific readers for epigenetic DNA modifications on cytosine”.

Holding throughout (test): DAPPL (digital affinity profiling via proximity ligation, sequencing); 10 mM Tris-HCl pH 7.5, 50 mM NaCl, 1 mM DTT, 4% glycerol, room temperature, 30 min; GST-TFs on glutathione beads, 16-mer random dsDNA library, 0.1% formaldehyde crosslink after washing; high values mean tight binding
Conditions in all cases: protein: recombinant; tags: N-terminal GST; dsDNA, one strand shown

For one experiment, the target named is T1, ERF (Homo sapiens, UniProt P50548 1-548).
T1 sequence: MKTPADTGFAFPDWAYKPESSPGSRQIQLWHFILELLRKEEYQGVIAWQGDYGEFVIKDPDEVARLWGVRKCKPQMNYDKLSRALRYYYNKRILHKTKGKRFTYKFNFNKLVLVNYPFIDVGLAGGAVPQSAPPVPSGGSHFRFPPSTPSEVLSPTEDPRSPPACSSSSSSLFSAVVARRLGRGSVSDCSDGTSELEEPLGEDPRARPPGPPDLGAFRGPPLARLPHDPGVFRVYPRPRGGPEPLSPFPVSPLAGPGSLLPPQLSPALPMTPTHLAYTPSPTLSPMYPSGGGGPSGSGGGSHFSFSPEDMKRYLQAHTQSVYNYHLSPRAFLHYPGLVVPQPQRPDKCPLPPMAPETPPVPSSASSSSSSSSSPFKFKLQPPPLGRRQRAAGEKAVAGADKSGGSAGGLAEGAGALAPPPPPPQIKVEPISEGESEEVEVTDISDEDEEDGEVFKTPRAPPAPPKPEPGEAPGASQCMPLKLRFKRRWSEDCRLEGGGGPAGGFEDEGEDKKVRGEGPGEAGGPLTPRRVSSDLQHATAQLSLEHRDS
Summed up:
(§1)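 Pools were built from human transcription factors expressed in yeast as GST fusions, captured on glutathione beads and DNA-barcoded, along with a tag-only sample. Incubation with 200 nmole of a 16-mer random double-stranded DNA library lasted 30 min at room temperature in Tris/NaCl/DTT/glycerol buffer, and was followed by washing, 0.1% formaldehyde crosslinking, proximity ligation, PCR amplification and Illumina NextSeq500 sequencing. Binding signal is the quotient of each hexamer's read frequency for a factor and its frequency for the tag-only sample.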

The next experiment concerns the target T2, ETV3L (Homo sapiens, UniProt Q6ZN32 1-361).
T2 sequence: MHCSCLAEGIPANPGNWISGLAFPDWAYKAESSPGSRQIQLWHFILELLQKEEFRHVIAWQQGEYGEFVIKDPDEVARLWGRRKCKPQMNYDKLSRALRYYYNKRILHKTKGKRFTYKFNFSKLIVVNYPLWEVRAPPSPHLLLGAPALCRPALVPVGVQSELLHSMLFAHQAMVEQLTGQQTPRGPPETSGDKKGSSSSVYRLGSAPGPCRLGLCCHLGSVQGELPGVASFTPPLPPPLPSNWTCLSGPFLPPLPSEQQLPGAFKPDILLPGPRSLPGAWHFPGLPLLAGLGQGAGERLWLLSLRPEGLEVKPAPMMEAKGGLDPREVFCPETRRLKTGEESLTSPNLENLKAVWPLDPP
Summed up:
as §1

The next experiment has as its target T3, ETS2 (Homo sapiens, UniProt P15036 1-469).
T3 sequence: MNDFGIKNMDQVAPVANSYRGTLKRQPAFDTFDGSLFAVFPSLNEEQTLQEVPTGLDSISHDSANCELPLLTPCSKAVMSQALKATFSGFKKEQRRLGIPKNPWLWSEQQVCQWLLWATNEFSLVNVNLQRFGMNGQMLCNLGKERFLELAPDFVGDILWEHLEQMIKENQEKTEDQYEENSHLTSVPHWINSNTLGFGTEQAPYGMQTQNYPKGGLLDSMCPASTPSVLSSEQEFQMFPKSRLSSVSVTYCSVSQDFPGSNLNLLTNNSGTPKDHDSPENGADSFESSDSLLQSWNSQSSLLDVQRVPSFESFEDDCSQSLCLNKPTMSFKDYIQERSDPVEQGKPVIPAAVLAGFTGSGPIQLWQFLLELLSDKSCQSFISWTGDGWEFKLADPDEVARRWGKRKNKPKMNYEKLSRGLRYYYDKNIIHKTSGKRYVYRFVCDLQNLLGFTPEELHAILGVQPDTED
Summed up:
as §1

The target of the next experiment is T4, SPDEF (Homo sapiens, UniProt O95238 1-335).
T4 sequence: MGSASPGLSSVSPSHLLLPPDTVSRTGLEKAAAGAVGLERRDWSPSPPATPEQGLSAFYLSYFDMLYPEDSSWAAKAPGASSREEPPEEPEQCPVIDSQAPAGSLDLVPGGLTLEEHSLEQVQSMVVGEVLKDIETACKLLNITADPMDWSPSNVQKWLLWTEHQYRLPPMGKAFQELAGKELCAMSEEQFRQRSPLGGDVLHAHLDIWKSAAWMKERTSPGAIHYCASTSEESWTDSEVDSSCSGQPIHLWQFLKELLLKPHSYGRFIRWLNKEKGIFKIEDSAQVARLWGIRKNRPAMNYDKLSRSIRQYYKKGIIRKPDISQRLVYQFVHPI
Summed up: as §1

A further experiment addresses T5, ETV7 (Homo sapiens, UniProt Q9Y603 1-341).
T5 sequence: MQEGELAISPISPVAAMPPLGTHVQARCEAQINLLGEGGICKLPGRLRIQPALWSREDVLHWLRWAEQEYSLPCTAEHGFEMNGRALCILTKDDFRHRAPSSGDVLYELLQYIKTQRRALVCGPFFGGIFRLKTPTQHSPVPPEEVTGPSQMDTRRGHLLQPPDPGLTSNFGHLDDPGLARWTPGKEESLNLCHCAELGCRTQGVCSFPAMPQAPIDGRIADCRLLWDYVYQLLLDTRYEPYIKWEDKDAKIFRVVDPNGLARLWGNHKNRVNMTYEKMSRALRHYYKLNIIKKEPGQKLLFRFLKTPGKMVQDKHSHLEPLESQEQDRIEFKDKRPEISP
Summed up:
as §1

Another experiment concerns the target T6, ELF5 (Homo sapiens, UniProt Q9UKW6-2 1-255).
T6 sequence: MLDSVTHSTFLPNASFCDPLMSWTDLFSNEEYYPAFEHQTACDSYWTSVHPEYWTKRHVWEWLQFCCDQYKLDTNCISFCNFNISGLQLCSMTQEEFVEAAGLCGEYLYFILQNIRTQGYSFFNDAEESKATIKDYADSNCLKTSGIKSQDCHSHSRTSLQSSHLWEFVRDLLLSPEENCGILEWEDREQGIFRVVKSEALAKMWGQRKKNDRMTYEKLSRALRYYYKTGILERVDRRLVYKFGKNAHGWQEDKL
Summed up: as §1

A further experiment has as its target T7, ETV3 (Homo sapiens, UniProt P41162-2 1-143).
T7 sequence: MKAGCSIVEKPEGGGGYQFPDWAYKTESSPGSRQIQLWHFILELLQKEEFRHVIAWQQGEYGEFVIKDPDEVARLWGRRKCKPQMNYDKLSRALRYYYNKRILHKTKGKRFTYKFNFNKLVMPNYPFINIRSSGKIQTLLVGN
Summed up: as §1

The target in a further experiment is ETV6 (Homo sapiens, UniProt P41212 1-452). Summed up: as §1
ETV6, sequence (P41212 whole entry): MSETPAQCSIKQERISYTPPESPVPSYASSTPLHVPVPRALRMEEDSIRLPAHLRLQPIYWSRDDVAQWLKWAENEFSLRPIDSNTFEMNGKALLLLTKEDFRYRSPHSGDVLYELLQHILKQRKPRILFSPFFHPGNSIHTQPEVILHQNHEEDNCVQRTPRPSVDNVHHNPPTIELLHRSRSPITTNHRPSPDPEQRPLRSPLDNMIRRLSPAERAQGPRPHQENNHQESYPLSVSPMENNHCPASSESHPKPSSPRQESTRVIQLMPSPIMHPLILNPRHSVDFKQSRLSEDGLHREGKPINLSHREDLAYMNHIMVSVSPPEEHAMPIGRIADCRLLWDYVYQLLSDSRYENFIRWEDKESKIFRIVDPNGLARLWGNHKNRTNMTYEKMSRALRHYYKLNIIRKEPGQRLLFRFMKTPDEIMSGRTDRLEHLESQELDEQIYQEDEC

Take CACGTA: the binding signal was 1.19 fold enrichment (6-mer frequency, TF over GST control) with ERF; 1.17 fold enrichment (6-mer frequency, TF over GST control) with ETV3L; 1.14 fold enrichment (6-mer frequency, TF over GST control) in the experiment with ETS2; 1.15 fold enrichment (6-mer frequency, TF over GST control) with SPDEF; 1.18 fold enrichment (6-mer frequency, TF over GST control) with ETV7; 1.15 fold enrichment (6-mer frequency, TF over GST control) with ELF5. The binding signal was 1.16 fold enrichment (6-mer frequency, TF over GST control) with ETV3 and 1.11 fold enrichment (6-mer frequency, TF over GST control) with ETV6.

Take TTCGAA: the binding signal with ERF is 1.33 fold enrichment (6-mer frequency, TF over GST control); with ETV3L, 1.25 fold enrichment (6-mer frequency, TF over GST control); with ETS2, 1.24 fold enrichment (6-mer frequency, TF over GST control); with SPDEF, 1.17 fold enrichment (6-mer frequency, TF over GST control); with ETV7, 1.26 fold enrichment (6-mer frequency, TF over GST control); with ELF5, 1.14 fold enrichment (6-mer frequency, TF over GST control). Moreover, the binding signal was 1.03 fold enrichment (6-mer frequency, TF over GST control) in the experiment with ETV3 and 1.15 fold enrichment (6-mer frequency, TF over GST control) with ETV6.

Regarding ATAACA, the binding signal with ERF is 1.31 fold enrichment (6-mer frequency, TF over GST control); with ETV3L, 1.28 fold enrichment (6-mer frequency, TF over GST control); in the experiment with ETS2, 1.27 fold enrichment (6-mer frequency, TF over GST control); with SPDEF, 1.21 fold enrichment (6-mer frequency, TF over GST control); with ETV7, 1.32 fold enrichment (6-mer frequency, TF over GST control); in the experiment with ELF5 it was 1.28 fold enrichment (6-mer frequency, TF over GST control). In addition, the binding signal with ETV3 is 1.2 fold enrichment (6-mer frequency, TF over GST control); in the experiment with ETV6 it was 1.26 fold enrichment (6-mer frequency, TF over GST control).

Turning to CTTTAT, the binding signal is 1.08 fold enrichment (6-mer frequency, TF over GST control) with ERF; 1.22 fold enrichment (6-mer frequency, TF over GST control) in the experiment with ETV3L; 1.29 fold enrichment (6-mer frequency, TF over GST control) with ETS2; 1.14 fold enrichment (6-mer frequency, TF over GST control) with SPDEF; 1.31 fold enrichment (6-mer frequency, TF over GST control) in the experiment with ETV7; 1.13 fold enrichment (6-mer frequency, TF over GST control) with ELF5. Also, the binding signal with ETV3 was 1.19 fold enrichment (6-mer frequency, TF over GST control); in the experiment with ETV6 it was 1.23 fold enrichment (6-mer frequency, TF over GST control).

Regarding CAACTT, the binding signal with ERF is 1.44 fold enrichment (6-mer frequency, TF over GST control); with ETV3L, 1.51 fold enrichment (6-mer frequency, TF over GST control); in the experiment with ETS2, 1.6 fold enrichment (6-mer frequency, TF over GST control); with SPDEF, 1.49 fold enrichment (6-mer frequency, TF over GST control); with ETV7, 1.37 fold enrichment (6-mer frequency, TF over GST control); in the experiment with ELF5, 1.61 fold enrichment (6-mer frequency, TF over GST control). For the same sequence, the binding signal in the experiment with ETV3 is 1.55 fold enrichment (6-mer frequency, TF over GST control); with ETV6, 1.62 fold enrichment (6-mer frequency, TF over GST control).

As to TTGAAA, the binding signal was 1.13 fold enrichment (6-mer frequency, TF over GST control) in the experiment with ERF; 1.23 fold enrichment (6-mer frequency, TF over GST control) with ETV3L; 1.24 fold enrichment (6-mer frequency, TF over GST control) with ETS2; 1.07 fold enrichment (6-mer frequency, TF over GST control) with SPDEF; 1.19 fold enrichment (6-mer frequency, TF over GST control) in the experiment with ETV7; 1.03 fold enrichment (6-mer frequency, TF over GST control) in the experiment with ELF5. Further, the binding signal is 1.17 fold enrichment (6-mer frequency, TF over GST control) with ETV3 and 1.09 fold enrichment (6-mer frequency, TF over GST control) in the experiment with ETV6.

As to CGCCCT, the binding signal with ERF is 1.37 fold enrichment (6-mer frequency, TF over GST control); with ETV3L it was 1.34 fold enrichment (6-mer frequency, TF over GST control); with ETS2 it was 1.38 fold enrichment (6-mer frequency, TF over GST control); with SPDEF it was 1.31 fold enrichment (6-mer frequency, TF over GST control); in the experiment with ETV7, 1.51 fold enrichment (6-mer frequency, TF over GST control); with ELF5, 1.22 fold enrichment (6-mer frequency, TF over GST control). Further, the binding signal with ETV3 is 1.34 fold enrichment (6-mer frequency, TF over GST control); with ETV6 it was 1.31 fold enrichment (6-mer frequency, TF over GST control).
